Bioassay records deposited in PubChem BioAssay by National Center for Advancing Translational Sciences (NCATS).
SW480 rereplic = inducers of DNA re-replication in SW480 colon cancer cells; SW480 DNA re-replication, Hoechst DNA content imaging, 48 h; Potency, µM (doses to about 46.1 µM), hits mostly activators; hit rate 1.8% among 340,000; further: nearly all actives have a fitted effect of over 55% in size
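Image-based read-out: total Hoechst fluorescence of nuclei (405 nm excitation, 500-530 nm emission), with hits raising the fraction of high-intensity nuclei. SW480 colon cells incubated 48 hr with compounds at 37 C.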
HT1080NT lethal = kills 2HG-producing HT-1080-NT fibrosarcoma cells; HT-1080-NT fibrosarcoma viability, CellTiter-Glo ATP luminescence, 48 h; Potency, µM (highest dose often 46.1 µM), hits mostly cytotoxic; hit rate 1.6% among 360,000;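 further: NT is the 2HG producing partner of a matched IDH1 knockdown line; nearly all actives have a fitted effect of over 55% in size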
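Luminescent CellTiter-Glo readout after 48 hours of compound exposure at 37 degrees C defined viability of HT-1080-NT cells. Activity was normalized to DMSO wells and cell-free media wells; concentration-response curves were fitted and assigned curve classes.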
KB-V1 cytotox = kills drug-selected multidrug resistant KB-V1 cells | Potency, µM (series often up to 46.1 µM), usual class: cytotoxic | KB-V1 MDR cells viability, CellTiter-Glo, 72 h | hit rate 3.4% among 400,000; further: nearly all actives have a fitted effect of over 60% in size
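Cytotoxicity toward P-gp-expressing KB-V1 cells was determined as loss of CellTiter-Glo luminescence after 72 h at 37 degrees C. Compounds were tested in quantitative HTS format across a concentration range, with curves fitted to normalized data.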
MCF10A rereplic = inducers of DNA re-replication in MCF 10A breast cells | MCF 10A DNA re-replication, Hoechst nuclear intensity, 48 h | hit rate 2.9% among 350,000 | Potency, µM (doses to about 46.1 µM), most hits filed as activators; further: nearly all actives have a fitted effect of over 50% in size
KB-3-1 cytotox = KB-3-1 parental cell cytotoxicity; KB-3-1 viability, CellTiter-Glo ATP luminescence, 72 h; Potency, µM (titrated, usually from 46.1 µM), actives largely listed as cytotoxic; hit rate 1.4% among 400,000; AID 1347075; further: nearly all actives have a fitted effect of over 60% in size
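KB-3-1 parental drug-naive adenocarcinoma cells in DMEM/10% FBS, incubated 72 h at 37 C with pin-transferred compounds across a concentration series. Viability by CellTiter-Glo luminescence; concentration-response curves fitted after normalization.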
HT1080 IDH1KD tx = toxicity to HT-1080 IDH1 knockdown cells (counter line); hit rate 2% among 360,000; HT-1080 IDH1 knockdown viability, ATP luminescence, 48 h; Potency, µM (series often up to 46.1 µM), hits mostly cytotoxic; AID 686971
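Assay cells: HT-1080 with IDH1 knockdown, 750 per well, RPMI/5% FBS. Exposure: 48 h at 37 °C following 2 h pre-incubation. Read: CellTiter-Glo luminescence; fitted concentration-response, curve class assigned.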
Large screens that a line does not name were inactive. A selection: hits, their analogues and other compounds. The true share with any hit is near 7.9%. The call rests on the fitted dose curve; in most records, active means well fitted curve in the direction sought with a large enough effect; inconclusive means small, poorly fitted or top-dose-only effect, or another doubt; inactive means no such curve, though single readings can be large; an effect the other way counts as inactive or inconclusive.

CCCc1cc(-c2n[nH]c(=S)n2-c2cccc(C)c2)cs1	KB-V1 cytotox inconclusive
COc1cc(C(=O)N/N=C/c2ccccn2)cc(OC)c1OC	SW480 rereplic 18µM, HT1080NT lethal inconclusive, KB-V1 cytotox inconclusive, MCF10A rereplic 21µM, KB-3-1 cytotox 18µM, HT1080 IDH1KD tx inconclusive
N#C/C(=C\c1cn(Cc2cccc(F)c2)c2ccccc12)C(=O)NCc1ccco1	MCF10A rereplic 13µM, HT1080 IDH1KD tx inconclusive (no result: SW480 rereplic)
CN(C)c1cc[n+](CC(=O)Nc2ccc(OC(F)F)cc2)cc1	KB-3-1 cytotox 4.1µM, HT1080 IDH1KD tx inconclusive
CC(=O)Nc1cccc(-c2ccnc3c2CC(C)(C(=O)NCCN(C)C)O3)c1 (stereo not given)	none (no result: SW480 rereplic, MCF10A rereplic)
Cc1ccc(-n2c(C)cc(/C=C3/SC(=O)N(CC(=O)N4CCOCC4)C3=O)c2C)nc1	SW480 rereplic 18µM
COc1ccc(-c2c(C#N)c(N)nc3sc(C(=O)c4ccccc4)c(N)c23)cc1	KB-V1 cytotox 4.11µM, MCF10A rereplic inconclusive
COc1ccc(Sc2nnc(Cc3ccccc3)c3ccccc23)cc1	SW480 rereplic inconclusive, KB-V1 cytotox inconclusive, MCF10A rereplic 9.2µM, HT1080 IDH1KD tx inconclusive
CSCC(C)N1CCC(CO)(CCc2ccccc2)CC1 (stereo not given)	none
O=C(Oc1c(Cl)cc(Cl)c2cccnc12)N1CCCCC1	none
CCOC(=O)c1c(C)[nH]c(-c2csc(N)n2)c1C	SW480 rereplic inconclusive, HT1080NT lethal 6.51µM, MCF10A rereplic 16.4µM, KB-3-1 cytotox inconclusive, HT1080 IDH1KD tx 4.61µM
Cc1ccc(S(=O)(=O)NCCN=C(CN2CCCC2)NS(=O)(=O)c2ccc(C)cc2)cc1	KB-V1 cytotox 6.5µM
CCCC(C(=O)NC1CCCC1)N(C(=O)c1snc(C(N)=O)c1N)c1ccc(OCC)cc1 (stereo not given)	MCF10A rereplic inconclusive
CC(C)C1Cc2[nH]c(=S)[nH]c(=O)c2C(c2ccc(Cl)cc2)O1 (stereo not given)	none (no result: SW480 rereplic, MCF10A rereplic)
CC(C)(C)c1ccc(-c2nc(NCc3cccnc3)c3ccccc3n2)cc1	KB-V1 cytotox inconclusive, MCF10A rereplic 13µM
COc1ccc(CCNC(=O)Cc2ccccc2)cc1OC	SW480 rereplic inconclusive
CCOC(=O)c1c(NC(=O)COc2ccc(CC)cc2)sc2c1CCCC2	none (no result: SW480 rereplic, HT1080NT lethal, MCF10A rereplic, HT1080 IDH1KD tx)
COc1ccc(N2CC(NC(=O)c3ccc(S(=O)(=O)N4CCCCC4)cc3)CC2=O)cc1OC (stereo not given)	none (no result: SW480 rereplic, HT1080NT lethal, MCF10A rereplic, HT1080 IDH1KD tx)
O=C(O)CCC(=O)Nc1nnc(C(F)(F)F)s1	KB-V1 cytotox inconclusive
Cn1cccc1-c1nc2ccccc2n1Cc1ccccc1	KB-V1 cytotox inconclusive, MCF10A rereplic 11µM, HT1080 IDH1KD tx inconclusive
Clc1ccc2[nH]c3c(N4CCC5(CC4)OCCO5)ncnc3c2c1	SW480 rereplic inconclusive, HT1080NT lethal 16µM, KB-V1 cytotox 16µM, MCF10A rereplic 21µM, KB-3-1 cytotox 15µM, HT1080 IDH1KD tx 8.2µM
COc1ccccc1OCC(=O)N(Cc1nc(-c2ccccc2)no1)C1CCCCC1	KB-V1 cytotox 16µM, KB-3-1 cytotox inconclusive
Cc1ccc(C)c(Cn2c3ccccc3c3cnn(CC(=O)NC4CCCCCC4)c(=O)c32)c1	none (no result: SW480 rereplic, HT1080NT lethal, MCF10A rereplic, HT1080 IDH1KD tx)
O=C(NCc1cccc(Cl)c1)c1cccn1-c1nnc(N2CCCC2)s1	none (no result: SW480 rereplic, HT1080NT lethal, MCF10A rereplic, HT1080 IDH1KD tx)
Cc1nnc(N2CCC(C(=O)NCCc3ccccc3Cl)CC2)c2nn(-c3ccccc3)c(C)c12	KB-V1 cytotox inconclusive (no result: SW480 rereplic, HT1080NT lethal, MCF10A rereplic, HT1080 IDH1KD tx)
Cc1ccc(SC(CC(=O)c2ccc(F)cc2)C(=O)O)cc1 (stereo not given)	MCF10A rereplic inconclusive
COc1ccc(NC(=S)Nc2cc(-c3ccccc3)[nH]n2)cc1Cl	SW480 rereplic inconclusive, HT1080NT lethal 13µM, MCF10A rereplic inconclusive, HT1080 IDH1KD tx inconclusive
